Data on 40 molecules can be found in PubChem BioAssay (Tox21).

Results filed as inconclusive are left out. Unmarked numbers belong to inactive results. The call rests on the fitted dose curve; in most records, active means well fitted inhibition curve with a large enough effect in the signal ratio in the repeat runs (not every such curve was filed as active); inconclusive means weak or mixed curves, or effect the other way; inactive means no such curve, though single readings can be large or run the other way; the % refers to the signal ratio.
On the % scale 0 is the no-effect control and ±100 the full control effect.

Sequence of Peroxisome proliferator-activated receptor delta (Homo sapiens) (Q03181 whole entry, looked up): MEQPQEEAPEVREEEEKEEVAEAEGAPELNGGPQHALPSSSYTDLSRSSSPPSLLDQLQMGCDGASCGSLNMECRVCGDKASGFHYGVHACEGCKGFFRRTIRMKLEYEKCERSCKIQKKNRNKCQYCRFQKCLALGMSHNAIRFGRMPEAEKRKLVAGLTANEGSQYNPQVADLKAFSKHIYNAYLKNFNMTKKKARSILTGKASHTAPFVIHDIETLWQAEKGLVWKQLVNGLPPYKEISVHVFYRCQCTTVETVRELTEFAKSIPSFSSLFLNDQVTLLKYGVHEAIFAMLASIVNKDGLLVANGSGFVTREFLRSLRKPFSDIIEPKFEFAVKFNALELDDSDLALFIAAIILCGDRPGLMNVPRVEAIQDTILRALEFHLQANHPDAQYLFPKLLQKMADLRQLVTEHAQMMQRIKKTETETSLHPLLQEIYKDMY

The assay addresses Peroxisome proliferator-activated receptor delta (Homo sapiens) (UniProt Q03181). Description: qHTS assay to identify small molecule antagonists of the peroxisome proliferator-activated receptor delta (PPARd) signaling pathway (AID 743215).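 Further: cells stimulated with agonist L165041 at 300 nM final during compound exposure.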 As to conditions: HEK293H PPARd-UAS-bla, beta-lactamase FRET ratio, antagonist, 17 h; series mostly up to 62 µM; ratio activity, negative = inhibition: at the top concentration. From the text: U.S. Tox21 Program National Center for Advancing Translational Sciences [NCATS] NIH Chemical Genomics Center [NCGC] U.S. Environmental Protection Agency [EPA] National Institutes of Environmental Health Sciences [NIEHS] National Toxicology Program [NTP] U.S. Food and Drug Administration [FDA] Tox21 Assay Overview: The peroxisome proliferator-activated receptors (PPARs) are lipid-activated transcription factors of the nuclear receptor superfamily with three distinct subtypes namely PPAR alpha, PPAR delta (PPARd) and PPAR gamma. All these subtypes heterodimerizes with Retinoid X receptor (RXR) and have different physiological functions. […] To identify the compounds that inhibit PPAR-delta signaling, GeneBLAzer PPAR delta UAS-bla HEK293H cell line (Invitrogen, Carlsbad, CA, USA) containing a beta-lactamase reporter gene under the control of an Upstream Activator Sequence (UAS) was used to screen the Tox21 compound library.
Tox21 Assay Protocol Summary: PPARd-bla cells were dispensed at 3000 cells/5uL/well in 1536-well black wall/clear bottom plates using a Multidrop Combi (Thermo Fisher Scientific, Waltham, MA) dispenser. After the assay plates were incubated at 37 C and 5% CO2 for 5 h, 23 nL of compounds dissolved in DMSO, positive controls or DMSO only was transferred to the assay plate by a Pintool station (Kalypsys, San Diego, CA), followed by addition of 1ul L165041 (300 nM, final concentration in the wells). The assay plates were incubated at 37 C for 17 h, and then 1 uL of LiveBLAzerTM B/G FRET substrate was added using a Bioraptr Flying Reagent Dispenser (FRD) workstation (Beckman Coulter, Indianapolis, IN, USA). The assay plates were incubated at room temperature for 2 h and fluorescence intensity was measured by an Envision plate reader (PerkinElmer, Shelton, CT).
On the technique in general: qHTS replaces the single test concentration by a dilution series.
As for `CC(C)c1ccc2c(C(C)C)cc(C(C)C)c(S(=O)(=O)O)c2c1`, the “ratio activity, negative = inhibition” value was -2.34% [at 80.4 µM].
`Cc1ccc(C(C)c2ccc(C)c(C)c2)cc1C`: the “ratio activity, negative = inhibition” value was -4.68%.
As for `CCOC(=S)SSC(=S)OCC`, the “ratio activity, negative = inhibition” value was -10.4%.
Turning to `CCCCCCCCCCCCCCC1CO1` (stereo not given), the “ratio activity, negative = inhibition” value was 0.0319%.
In the case of `CCCCCCCCCCCCCCCC(=O)OC/C=C(C)/C=C/C=C(C)/C=C/C1=C(C)CCCC1(C)C`, the “ratio activity, negative = inhibition” value was -7.05%.
With `CC[C@]12CCCN3CCc4c(n(c5ccccc45)C(=O)C1)[C@@H]32`, the “ratio activity, negative = inhibition” value was -0.104%.
As to `CCC(C)N(C)C(=O)c1cc2ccccc2c(-c2ccccc2Cl)n1` (stereo not given), the “ratio activity, negative = inhibition” value is -17.2%.
`CNS(=O)(=O)Cc1ccc2[nH]cc(CCN(C)C)c2c1`: the “ratio activity, negative = inhibition” value is 1.82%.
In the case of `CN(C)CC[C@@H](c1ccc(Br)cc1)c1ccccn1`, the “ratio activity, negative = inhibition” value is -2.56%.
Consider `CCN(CC)CCOC(=O)C1(c2ccccc2)CCCC1`, for which the “ratio activity, negative = inhibition” value is 0.162%.
On to `C=C(C)C(=O)OCCOc1ccccc1`, for which the “ratio activity, negative = inhibition” value was -11.7%.
To `CC(=O)O[C@H]1C[C@@H]2CC[C@@H]3[C@H](CC[C@@]4(C)[C@H]3C[C@H]([N+]3(C)CCCCC3)[C@@H]4OC(C)=O)[C@@]2(C)C[C@@H]1N1CCCCC1` belongs -2.49%.
As for `C#CCOC(=O)[C@@H](C)Oc1ccc(Oc2ncc(Cl)cc2F)cc1`, the “ratio activity, negative = inhibition” value was 7.5%.
To `CCCCC(CC)(CO)CO` belongs 0.543%; to `NC(=S)N/N=C/c1cccnc1`, 2.35%; to `Oc1ccc(O)c2c(O)cccc12`, -0.159%.
For `O=C(O)c1cccc(N(Cc2cccnc2)c2ccc(OC(F)F)c(OC(F)F)c2)c1` the value was -18.5%; for `N#Cc1c(F)cccc1F`, 15.9%; for `CC(C)(Oc1ccc(Cl)cc1)C(=O)OCCCOC(=O)C(C)(C)Oc1ccc(Cl)cc1`, 12.4%.
To `Nc1cnn([C@@H]2O[C@H](CO)[C@@H](O)[C@H]2O)c(=O)n1` belongs -15.1%; to `CC(=O)Nc1ccc(/C=N/NC(N)=S)cc1`, 10.5%; to `CCCCOc1ccc(CC(=O)NO)cc1`, -17.5%.
Take `CC(=O)N(CC(=O)N(C)C)c1ccccc1`: the “ratio activity, negative = inhibition” value was -3.66%.
For `c1ccc(CNCc2ccccc2)cc1` the value was 0.116%; for `c1ccc(-c2nc[nH]c2-c2ccccc2)cc1`, -2.14%.
To `CC[C@H](C)[C@@H](C(=O)O)n1sc2ccccc2c1=O` belongs 0.521%; to `CCC(=O)OC(C)(C)C1CC=C(C)CC1` (stereo not given), -2.06%.
For `FC(F)(F)C(F)(F)C(F)(F)C(F)(F)C(F)(F)C(F)(F)CCI`, the “ratio activity, negative = inhibition” value was 12.1%.
With `Cn1c(=O)c2c(ncn2CC(O)CO)n(C)c1=O` (stereo not given), the “ratio activity, negative = inhibition” value was -27.5%.
Turning to `C=C(C)C(=O)OCCN(C)C`, the “ratio activity, negative = inhibition” value was -19.6% [at 80.4 µM].
For the molecule `Cc1ccc2c(ccc3ccccc32)c1`, the “ratio activity, negative = inhibition” value is -7.15% [at 80.4 µM].
With `Nc1ccc(C(=O)N2CC3CC(CN(Cc4ccccc4)C3)C2)cc1`, the “ratio activity, negative = inhibition” value is 1.65%.
Turning to `CCCC(=O)OCC`, the “ratio activity, negative = inhibition” value was -20.6%.
To `CCN1CCC[C@H]1CNC(=O)c1c(OC)ccc(Br)c1OC` belongs 5.79%; to `Cc1cc(O)ccc1N`, -10.2% [at 80.4 µM].
As for `NC[C@H]1O[C@H](O[C@H]2[C@H](O)[C@@H](O[C@H]3O[C@H](CO)[C@@H](O)[C@H](N)[C@H]3O)[C@H](N)C[C@@H]2N)[C@H](O)[C@@H](O)[C@@H]1O`, the ratio activity, negative = inhibition is 3.27% [at 6.26 µM].
For `O=C(/C=C/c1ccc(O)c(O)c1)O[C@@H]1C[C@](O)(C(=O)O)C[C@@H](O)[C@H]1O`, the “ratio activity, negative = inhibition” value is 7.14% [at 80.4 µM].
In the case of `N#CCc1cccc(C(F)(F)F)c1`, the “ratio activity, negative = inhibition” value was -20.9%.
Consider `CCCCCCCCCC(=O)OCC`, for which the “ratio activity, negative = inhibition” value is 2.5%.
With `O=C(O)c1cn(C2CC2)c2cc(Cl)c(F)cc2c1=O`, the “ratio activity, negative = inhibition” value was 12.4%.
